About 79,000 compounds went through this panel and 15% of them were active in at least one assay; those are over-represented in the sample as a whole. Values without a mark were called inactive. No stated cut-off is given here; in the data, active means growth inhibition above about 70%; inactive means the rest.
assay: NCI Yeast Anticancer Drug Screen. Data for the bub3 strain (AID 167); settings: S. cerevisiae bub3 mutant strain, hits give high values; at 50.0 µM unless noted
Method in brief: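 Inhibition values come from growth of compound-treated mutant yeast normalised to vehicle-treated controls.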

SMILES | growth inhibition
O=c1[nH]c2[nH]c(=S)[nH]c(=O)c2[nH]1 | -3.4%
CC(C)N(C(=O)c1ccccc1O)C(C)C | -4.4%
[N-]=[N+]=NC1(N=[N+]=[N-])C(=O)Nc2ccccc2C1=O (stereo not drawn) | -10.2%
COc1ccc(N2CC[N+](c3ccc(N(C)C)cc3)=C2C2=[N+](c3ccc(N(C)C)cc3)CCN2c2ccc(OC)cc2)cc1 | -10.2%
O=c1oc(-c2ccccc2CCl)nc2ccccc12 | -13.8%
COC1OC(COC(=O)NCCCCC(=O)C(F)(F)F)C(O)C(O)C1O (stereo not drawn) | 28.2%
NC(CSCCB(O)O)C(=O)O (stereo not drawn) | -5%
Cc1ccc(C(=O)O)c(/C=C2\Cc3cc(C)cc(C)c3C2=O)c1 | 9.85%
CC(CCO)CCCO (stereo not drawn) | -26.2%
Cc1ccc2sccc(=O)c2c1 | -5.95%
[O-][N+](=Nc1ccc2c(c1)Cc1ccccc1-2)c1ccc2c(c1)Cc1ccccc1-2 | 0.35%
FC(F)(F)c1ccc2ccc3ccc(Cl)cc3c2c1 | 21.6%
O=C(NO)c1ccccc1 | -4%
COC(=O)c1cc(C)n(C)c(=O)c1CN | -8.8%
Cc1nc(-c2ccc(N=Cc3ccc(N4CCC5(CCCCC5)CC4)cc3)cc2)cs1 | 6.1%
Cc1ccc(S(=O)(=O)NC(CCC(=O)N2CCOCC2)C(=O)O)cc1 (stereo not drawn) | 24.8%
O=C(Oc1ccc(Cl)cc1)c1ccc([N+](=O)[O-])cc1 | 8.65%
O=[N+]([O-])c1ccc(N(CCO)CCO)cc1 | -6.4%
